Data as given in PubChem BioAssay.
Activity calls are given as the source filed them. No rule for the calls is given here.

Test: inhibition of Brca1/Bard1 split-luciferase complementation, confirmation, counter-screen for Mdm2/MdmX interaction inhibitor project, luminescence, single concentration (AID 504668)
Conditions: Brca1/Bard1 bimolecular luciferase complementation counterscreen, at 8 µM, hits give high values

SMILES | inhibition
N#Cc1ccc(NC(=O)Nc2ccc(Oc3ccc(NC(=O)Nc4ccc(C#N)cc4)cc3)cc2)cc1 | 35.1% (active)
FC(F)(F)c1cccc(NC(=S)N(CCCN2CCCC2)Cc2cccn2Cc2ccc(Cl)cc2)c1 | 30.3% (active)
CN1CCN(C(=O)CCCN2C(=O)/C(=C/c3ccccc3)SC2=S)CC1 | 30.5% (active)
CCCN(CCC)c1nc(-c2ccccn2)nc2ccccc12 | 24.6% (active)
CCCCN(CC)CCNC(=O)c1cc2c(-c3ccc(Cl)cc3)nn(C)c2s1 | 31.2% (active)
COc1ccc(/C=C2\CCC/C(=C\C=N\N(C)C)C2=O)cc1 | 29.2% (active)
COc1ccc(C(=O)N/N=C/c2cc(Br)ccc2O)cc1OC | 29.6% (active)
C=CCC(Nc1ccccc1)C12C=CC(O1)C(C(=O)OC)=C2C(=O)OC (stereo not given) | 31.4% (active)
COc1ccc(/C(C)=N/NC(=O)c2cccc(S(=O)(=O)N3CCCC3)c2)c(O)c1 | 34.4% (active)
C/C(=N\NC(=O)c1cccc2ccccc12)c1ccccn1 | 29.9% (active)
Cc1cccc(NS(=O)(=O)c2ccc(C)c(C(=O)OCC(=O)Nc3cc(C)on3)c2)c1 | 32.1% (active)
Oc1c(Cl)cc(Cl)c(Cl)c1Cc1c(O)c(Cl)cc(Cl)c1Cl | 26.8% (active)
COc1ccccc1N(CC(=O)N/N=C/c1c(O)ccc2ccccc12)S(C)(=O)=O | 26.2% (active)
O=C(c1ccc(S(=O)(=O)c2ccc(F)cc2)c([N+](=O)[O-])c1)N1CCCCCC1 | 30.1% (active)
COc1ccc(NC(=O)Nc2cccc3c2O[C@H](CN(C)Cc2ccc(-c4ccccc4)cc2)[C@@H](C)CN([C@H](C)CO)C3=O)cc1 | 31% (active)
COc1ccc(C2Oc3ccccc3C3=C2C(c2cccs2)n2ncnc2N3)cc1 (stereo not given) | 29.5% (active)
O=[N+]([O-])c1cc(-c2nc(-c3ccncc3)no2)ccc1Cl | 23.3% (active)
Cc1c(Cl)c([N+](=O)[O-])nn1Cc1ccc(C(=O)N/N=C\c2cc(Cl)ccc2O)o1 | 32.4% (active)
C=C1CCC2[C@](C)(CO)[C@H](O)CC[C@@]2(C)[C@@H]1C/C=C1\C(=O)OC[C@H]1O (stereo not given in full) | 27.2% (active)
CCCCC(=O)NC(c1ccc(N(C)C)cc1)c1ccc2cccnc2c1O (stereo not given) | 23.7% (active)

SMILES | inhibition
C=CCn1c(CNc2ccc(C)cc2)nnc1SCC(=O)N/N=C/c1ccc(O)cc1O | 35.6% (active)
Clc1cc2cccnc2c2ncccc12 | 31.6% (active)
CCC(C)NCC(=O)Nc1ccc(-c2nc3cc(NC(=O)CNC(C)CC)ccc3o2)cc1 (stereo not given) | 35.6% (active)
C[C@@]12C(=O)Nc3ccccc3C(=O)N1[C@H]1c3cc(Br)ccc3OC[C@@H]1[C@@H]2c1ccccc1 | 30.8% (active)
O=C(N/N=C(\Cc1ncc[nH]1)c1ccccc1)c1cccnc1 | 33.1% (active)
COc1ccc(N/N=C/c2c(C(=O)O)ccc3ccccc23)cc1 | 24.1% (active)
CCOC(=O)CSC1=NC(=O)/C(=C/c2ccc(OC)cc2)S1 | 32.1% (active)
Cc1cc(NC(=O)c2ccc(F)cc2F)n(-c2nc3ccccc3[nH]2)n1 | 29.6% (active)
N=c1ccn2c(n1)OC1C(O)C(CO)OC12 (stereo not given) | 45.7% (active)
COc1cc(/C=C2\CC/C(=C\c3cc(OC)c(O)c(OC)c3)C2=O)cc(OC)c1O | 25.6% (active)
Cc1c(C(=O)Nc2cccc(Cl)c2)oc2ccc(S(=O)(=O)N3CCC4(CC3)OCCO4)cc12 | 32.3% (active)
CC[C@@H](C(=O)[C@@H](C)[C@@H](O)[C@H](C)CCc1ccc(C)c(O)c1C(=O)O)[C@H]1O[C@](CC)([C@H]2CC[C@](O)(CC)[C@H](C)O2)C[C@@H]1C | 35.2% (active)
COc1ccc(C(=O)N/N=C(\Cc2ncc[nH]2)c2ccccc2)cc1 | 25.7% (active)
Cc1ccc(C(=O)N2C(CC(=O)Nc3ccc(Cl)cc3)C(=O)NC3CCCCC32)cc1 (stereo not given) | 24.8% (active)
COc1ccc2[nH]c(C(=O)N/N=C/c3ccc(O)cc3O)cc2c1 | 31.2% (active)
C=CCSc1nsc(NC(=O)Nc2ccc(F)cc2)n1 | 28% (active)
Cc1nc(SCc2nc3cc(Cl)c(F)cc3[nH]2)c2oc3ccccc3c2n1 | 31.6% (active)
CCc1cc(C(=O)N2CCc3c([nH]c4ccccc34)C2c2ccc(OC)cc2F)no1 (stereo not given) | 34.5% (active)
Cc1ccccc1-c1cc(C(=O)Nc2sc(C(=O)OC(C)C)c(C)c2C#N)c2ccccc2n1 | 23.7% (active)
N#CCSc1nc2c(sc(=S)n2Cc2ccco2)c(=O)n1-c1ccc(F)cc1 | 31.6% (active)
